Experimental data: PubChem BioAssay (NCATS)
Records with an inconclusive call do not appear. A call without a number means that no potency is given here. Calls of active or inactive are those of the source. The call rests on the fitted dose curve; in most records, active means well fitted cell-killing curve with a large enough effect; inconclusive means small, poorly fitted or top-dose-only effect; inactive means flat fitted curve, though single readings scatter.
Potency means the concentration at half of the fitted maximal effect.

Assay: Cell Viability - Renal Proximal Tubule (AID 545); further: nearly all actives have a fitted effect of over 40% in size
Conditions: renal proximal tubule cells viability, primary cells of rat origin; activity change, negative = cytotoxicity: at 91.7 µM (top of the series)
Excerpt: NIH Chemical Genomics Center [NCGC]
NIH Molecular Libraries Screening Centers Network [MLSCN]
National Institutes of Environmental Health Sciences [NIEHS]
National Toxicology Program [NTP]
We have developed a 1536-well cell-based assay for quantitative high throughput screening (qHTS) against a number of cell lines to determine in vitro cytotoxicity of small molecules. This particular assay uses the renal proximal tubule cells which are derived from normal kidney cells freshly isolated from rat.
NCGC Assay Protocol Summary:
The CellTiter-Glo luminescent cell viability assay (Promega) is a homogeneous method to measure the number of viable cells in culture. The end point readout of this assay is based on quantitation of intracellular ATP, an indicator of metabolic activity, using the luciferase reaction. Luciferase catalyzes the oxidation of beetle Luciferin to oxyluciferin and light in the presence of ATP. The luminescent signal is proportional to amount of ATP present.
Using the CellTiter-Glo luminescent cell viability assay, the amount of cellular ATP was measured in the renal proximal tubule cells with complete culture medium following compound treatment for 40 hours. The assay was performed in opaque white Kalypsys 1536-well plates. In the screen, tamoxifen and doxorubicin were used as positive controls. Library compounds were measured for their ability to cause acute toxicity in the cell line, as reflected by a decrease in intracellular ATP levels, in a concentration-dependent manner. […] AC50 values were determined from concentration-response data modeled with the standard Hill equation.
qHTS protocol for CellTiter Glo renal proximal tubule cell assay
[Step] [Parameter] [Value] [Description]
1. Reagent; 5 uL; 1000 renal proximal tubule cells/well
2. Time; 5 hr; 37 °C incubation
4. Controls; 23 nL; Tamoxifen 0.34 uM to 100 uM & Doxorubicin 0.02 nM to 100 uM
5. Time; 40 hr; 37 °C incubation
6. Reagent; 5 uL; CellTiter Glo reagent
7. Time; 20 min; Room Temperature
8. Detection; Luminescence; Viewlux plate reader
Keywords: cell viability, cytotoxicity, renal proximal tubule cells, luminescence, NTPHTS, NTPHTS_NCGC, NIEHS, EPA, DSSTox, MLSMR, MLSCN, NIH Roadmap, qHTS, NCGC
For `CN(C)CCC(c1ccccc1)c1ccccn1` (centres undefined), the Potency was “inactive”. With `CC1=C(/C=C/C(C)=C/C=C/C(C)=C/C(=O)Nc2ccc(O)cc2)C(C)(C)CCC1` the Potency was 20 µM (active). With `CC(=O)c1ccc(S(=O)(=O)NC(=O)NC2CCCCC2)cc1` the Potency was “inactive”. With `O=c1c(O)c(-c2ccc(O)cc2)oc2cc(O)cc(O)c12` the Potency was “inactive”. In the case of `CCCNC(=O)NS(=O)(=O)c1ccc(Cl)cc1`, the Potency is reported as “inactive”. For `O=c1[nH]cnc2c1ncn2[C@H]1CC[C@@H](CO)O1`, the Potency was “inactive”. For `CCn1cc(C(=O)O)c(=O)c2ccc(C)nc21`, the Potency was “inactive”. For `O=C1NC(=O)C(c2ccccc2)(c2ccccc2)N1`, the Potency was “inactive”. With `CCCCC1C(=O)N(c2ccccc2)N(c2ccccc2)C1=O` the Potency was “inactive”. In the case of `CC(=O)O[C@]1(C(C)=O)CC[C@H]2[C@@H]3C=C(Cl)C4=CC(=O)[C@@H]5C[C@@H]5[C@]4(C)[C@H]3CC[C@@]21C`, the Potency is reported as “inactive”. In the case of `O=c1c(-c2ccc(O)cc2)coc2cc(O)ccc12`, the Potency is reported as “inactive”. In the case of `O=C(O)c1cc(O)c2c(c1)C(=O)c1cccc(O)c1C2=O`, the Potency is reported as “inactive”. For `O=C(O)Cc1cccc2ccccc12`, the Potency was “inactive”. With `CC/C(=C(\c1ccccc1)c1ccc(OCCN(C)C)cc1)c1ccccc1` the activity change, negative = cytotoxicity was -109% (active).
